Source: PubChem
GPR151 ag – activators of human GPR151; Q8TDV0; PathHunter beta-arrestin GPR151 cells, luminescence; activation, % at 11.2 µM; actives 1% (n = 650,000); AID 1508602; in the data active means activation above about 4.9%
TEAD-YAP block – TEAD-YAP interaction inhibition. HEK-TIYL cells, TEAD-Gal4/YAP UAS-luciferase luminescence. AID 1259422. actives 1.4% (n = 640,000). inhibition, % at 9.12 µM; in the data active means inhibition above about 32%
MITF primary – blocks human microphthalmia-associated transcription factor; O75030; inhibition, % at 2.6 µM; AlphaScreen MITF homodimerization, bead proximity signal; actives 0.91% (n = 650,000); AID 1259374; in the data active means inhibition above about 50%
FBW7 activator – activators of human E3 ligase FBW7; AID 1259310; AlphaScreen FBW7–phospho-cyclin E peptide binding, activator screen; Q969H0; actives 0.13% (n = 650,000); normalized activity (activation), % at 26.1 µM; in the data active means normalized activity above about 1.9%;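 further: purified mutant Fbw7 with reduced substrate affinity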
Target sequence (Q969H0 whole entry, looked up): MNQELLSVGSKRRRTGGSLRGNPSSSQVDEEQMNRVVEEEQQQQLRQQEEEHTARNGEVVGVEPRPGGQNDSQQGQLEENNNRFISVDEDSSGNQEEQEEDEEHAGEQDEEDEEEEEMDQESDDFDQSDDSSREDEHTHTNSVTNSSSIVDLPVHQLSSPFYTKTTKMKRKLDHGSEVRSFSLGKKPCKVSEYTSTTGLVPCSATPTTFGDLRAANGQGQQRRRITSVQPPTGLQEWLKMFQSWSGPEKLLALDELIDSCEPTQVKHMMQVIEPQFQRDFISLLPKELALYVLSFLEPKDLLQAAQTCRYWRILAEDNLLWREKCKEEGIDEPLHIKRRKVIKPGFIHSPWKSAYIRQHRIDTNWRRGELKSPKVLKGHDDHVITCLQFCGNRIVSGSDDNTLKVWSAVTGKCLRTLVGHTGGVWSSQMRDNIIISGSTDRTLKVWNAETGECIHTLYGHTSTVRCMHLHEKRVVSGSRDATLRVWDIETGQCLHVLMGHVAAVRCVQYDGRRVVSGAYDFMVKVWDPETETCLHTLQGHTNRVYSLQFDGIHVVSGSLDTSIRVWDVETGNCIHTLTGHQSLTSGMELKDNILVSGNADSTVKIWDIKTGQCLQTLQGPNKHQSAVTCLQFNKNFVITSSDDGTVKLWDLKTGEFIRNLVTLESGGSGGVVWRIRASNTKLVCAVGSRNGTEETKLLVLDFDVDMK
Numbers stand for hits; – = inactive. A selection: hits, their analogues and other compounds. The true share with any hit is near 3.5%.

SMILES	GPR151 ag	TEAD-YAP block	MITF primary	FBW7 activator
COc1ccc2nc(NC(=O)c3ccco3)sc2c1	–	42	–	–
O=C1NC(=O)N(Cc2ccco2)C(=O)/C1=C\c1ccc2c(c1)OCO2	–	–	72	–
CCOc1cccc(/C=N/NC(=S)Nc2ccccc2[N+](=O)[O-])c1O	–	71	–	–
c1ccc(-c2cc(NCCCN3CCOCC3)nc(-c3ccccn3)n2)nc1	–	64	117	–
O=C(CCN1CCOCC1)N/N=C/c1cccnc1	–	–	–	–
CN1CCN(c2ncc(-c3cccc4ncccc34)n3ccnc23)CC1	–	–	–	–
CCN(CC)c1ccc2c(c1)OC(N)=C(C#N)C2c1cccs1 (configuration not stated)	–	53	–	–
O=C(NC1CC1)c1ccc(-c2nc(NCCc3ccc(O)cc3)c3ncn(CCN4CCCC4=O)c3n2)cc1	–	–	–	–
COC(=O)c1c(OC2Cc3ccccc3C2)cc(=O)n2c1CCN(C(=O)c1ccoc1)CC2	–	–	–	–
O=C(c1cccc(S(=O)(=O)N2CCCC2)c1)c1cccc(S(=O)(=O)N2CCCC2)c1	–	33.2	–	–
COc1ccc(N=C(NN)c2ccc3ccccc3n2)cc1	–	91	–	–
COc1cc(C2C(C(N)=O)=C(C)Nc3nc(-c4cccc(C)c4)nn32)cc(OC)c1OC (configuration not stated)	–	–	–	–
c1cc(-n2cnc3c(Nc4ccc5c(c4)OCO5)nc(N4CCN(Cc5ccc6c(c5)OCO6)CC4)nc32)cs1	–	–	–	–
CC[n+]1ccc(/C=C2\C=Cc3ccccc3N2C)cc1	–	85	–	–
FC(F)(F)c1ccc(Cn2cnc3c(NC4CCN(Cc5ccccc5)CC4)nc(-c4cccs4)nc32)cc1	–	–	–	–
CCOC(=O)/C(C#N)=C/c1c(Oc2ccccc2)nc2c(C)cccn2c1=O	–	–	–	–
CCc1cc2cc3c(cc2nc1SCC(=O)NC(C)(C)C)OCCO3	–	47	–	–
COc1cccc(/C=N/NC(=O)c2cc(-c3cccn3C)n[nH]2)c1O	–	38	–	–
CCCCc1cc(=O)oc2cc(OC(C)C(=O)OC)ccc12 (configuration not stated)	–	–	–	–
N#CC(=C1N=c2ccccc2=N1)c1c(O)n(Cc2cccc3ccccc23)c2ccccc12	–	–	–	–
Cc1cc(C)n(Cc2ccc(C(=O)N/N=C/c3ccc(O)cc3O)cc2)n1	–	60.8	–	–
CC(C)n1cnc2c(NCc3nc4ccccc4[nH]3)nc(-c3ccc(N4CCOCC4)nc3)nc21	–	70	–	–
NC(=O)CSc1nc2nccnc2c(=O)n1Cc1ccccc1	–	–	–	–
CCC(=O)NCCc1c[nH]c2ccc(OC)cc12	–	–	–	–
CC(C)N(CCNc1nc(-c2cccc(N)c2)nc2c1ncn2-c1ccsc1)C(C)C	–	59	–	–
SMILES	GPR151 ag	TEAD-YAP block	MITF primary	FBW7 activator
COc1ccc(C(=O)N/N=C(\C)CC(=O)NCc2ccco2)cc1OC	–	35	–	–
NC(=O)c1ccc(-c2nc(NCc3cccnc3)c3ncn(Cc4ccc(C(F)(F)F)cc4)c3n2)cc1	–	46	–	–
COc1ccc(S(=O)(=O)Nc2cc(OC)c(Cl)cc2OC)cc1	–	64	–	–
CN(C)S(=O)(=O)N1CCC(Oc2cccc(C(=O)NC3CCCCC3)c2)CC1	–	43	–	–
CC(C)N(C(=O)c1ccc(-c2nc3ccccc3s2)cc1)C(C)C	–	54	–	–
CCc1ccc(CCC(=O)Nc2ncc(Cc3ccccc3F)s2)o1	–	–	–	–
CCCc1ccc(C2=NNC(=NC)SC2)cc1	–	96.7	–	–
O=C(O)c1ccc2c(c1)C1C=CCC1C(c1ccccc1F)N2 (configuration not stated)	–	–	56.0	–
COC(=O)c1ccc(NC(=O)CSc2nnnn2C2CC3CCC2C3)cc1 (configuration not stated)	–	–	–	–
CCN1CCN(CC(O)CN2CCn3c4c(c5cc(C6CCCCC6)ccc53)CCCC42)CC1 (configuration not stated)	–	–	51	–
Cc1nc2sc(C(c3ccccc3Cl)N3CCOCC3)c(O)n2n1 (configuration not stated)	–	–	–	–
Oc1c(C(Nc2cccc(C(F)(F)F)c2)c2cccnc2)ccc2cccnc12 (configuration not stated)	–	–	65	–
Cc1ccn(CCOC(=O)Nc2ccc(Cl)cc2)n1	–	–	–	–
CC(=O)c1cccc(NC(=O)Cc2noc3ccccc23)c1	–	–	–	–
Cc1ccc(C(O)CNC(=O)NC2CCCCC2)o1 (configuration not stated)	–	–	–	–
CCCNC1=C(N(C(C)=O)c2cccc(F)c2)C(=O)c2ccccc2C1=O	–	93	–	–
O=C(O)CN1C(=O)/C(=C\c2ccc(-c3ccccc3[N+](=O)[O-])o2)SC1=S	–	–	–	–
Cn1nc(CC(=O)Nc2cccc(C(F)(F)F)c2)c2ccccc2c1=O	–	42	–	–
COc1ccc(OC)c(Nc2cc(C)nc3ccccc23)c1	–	37	–	–
COc1ccc(-c2csc(Nc3cccc(O)c3)n2)cc1	–	41	–	–
O=C(Nc1ccc(Oc2ccc([N+](=O)[O-])c3cnccc23)cc1)c1ccco1	–	39.4	–	–
CCCNc1ncnc2c1cnn2-c1ccccc1	–	–	–	–
CCNc1nc(NCc2cccc(C(F)(F)F)c2)c2ncn(-c3ccccc3)c2n1	–	–	–	–
CCOc1cc(CN2CCCC2)ccc1OC	–	–	–	–
CCN1CCN(Cc2ccc3cccnc3c2O)CC1	–	–	94.1	–
SMILES	GPR151 ag	TEAD-YAP block	MITF primary	FBW7 activator
COc1ccc(NC(=O)c2scc3c2CCCC3)cc1	–	40	–	–
COC(=O)c1c(-c2ccc(C)c(C)c2)csc1NC(=O)/C=C/C(=O)O	–	33	–	–
O=C(c1ccc(Br)s1)N(CCN1CCOCC1)c1nc2ccc(F)cc2s1	–	–	–	–
O=[N+]([O-])c1cc(Br)c(Nc2ccccc2)c([N+](=O)[O-])c1	–	40	–	–
O=C(Cc1cn(-c2ccc(N3CCOCC3)nn2)c2ccccc12)NCCN1CCOCC1	–	–	–	–
O=C(c1ccc(F)cc1)N1CCN(Cc2ccccc2Br)CC1	–	–	–	–
Cc1nc2ccccc2n1CC(O)COc1ccc([N+](=O)[O-])cc1 (configuration not stated)	–	–	–	–
CC(C)(C)c1ccc(C(=O)Nc2sc3c(c2C(=O)O)CCC3)cc1	–	89	–	–
COC(=O)c1c(-c2ccc(C)c(C)c2)csc1NC(=O)CCCC(=O)O	–	33	–	–
Nc1ccccc1Oc1nc(N2CCOCC2)nc(N2CCOCC2)n1	–	–	–	–
CC(=O)c1cccc(-c2nc(NCCO)c3ncn(-c4ccsc4)c3n2)c1	–	49	–	–
COC(=O)C1=CN(CCc2ccccc2)C=C(C(=O)OC)C1c1cc(OC)c(OC)c(OC)c1	–	–	–	2.6
CCOC(=O)c1sc(NC(=O)CSc2nnc(CNC(=O)c3ccc(C)c(C)c3)n2-c2ccc(F)cc2)c(C(=O)OCC)c1C	–	–	–	–
